Entries with a potency or affinity are not part of this list. Inconclusive results are not listed. A number with no mark means an inactive call. Active and inactive are the calls of the source.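 Rule for the calls: active = signal loss with fitted half-maximal concentration at or below twice the top valid tested dose in every test run; inconclusive = runs disagree, flat 30 to 70% signal loss, or poor fit; inactive = all runs flat, opposite direction, or potency beyond limit.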
Test: HEK293T cytotoxicity, dose response, cytotoxicity control for miR-122 modulator project, cell-based, inhibitor set, cherry-pick, set 2 (AID 720697);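 note: 0% = median of neutral control wells and -100% = MG132 positive control wells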
Settings: HEK293T viability, CellTiter-Glo luminescence, 48 h; series mostly up to 26 µM

Structure (SMILES) | activity change, negative = cytotoxicity | outcome
COc1ccc(OC)c(Nc2cc(C)nc3ccc(C)cc23)c1 | -30% [at 6 µM] | –
O=C(COc1ccccc1F)N1CCc2ccccc2C1 | – | inactive
Cc1ccc(S(=O)(=O)Nc2ccc3c(c2)C(=O)N(C)[C@@H]2CC[C@@H](CC(=O)NCCc4ccncc4)O[C@@H]2CO3)cc1 | – | inactive
CC#CCCCC(=O)Nc1ccccc1C(=O)O | – | inactive
CC(C)NC(=O)Nc1ccc2c(c1)C(=O)N(C)[C@@H]1CC[C@H](CC(=O)NCC(F)(F)F)O[C@H]1CO2 | – | inactive
Cc1nn(C)cc1NC(=O)C[C@H]1CC[C@@H]2[C@H](COc3ccc(NC(=O)Nc4cccc(Cl)c4)cc3C(=O)N2C)O1 | – | inactive
CCC(=O)N(C)C[C@@H]1[C@H](c2ccc(-c3ccccc3F)cc2)[C@H](CO)N1C(C)=O | – | inactive
CCC(=O)N1[C@@H](CO)[C@@H](c2ccccc2)[C@@H]1CN(C(C)C)S(C)(=O)=O | – | inactive
CN(C)CCCNC(=O)C[C@@H]1CC[C@@H]2[C@@H](COc3ccc(NC(=O)NC4CCCC4)cc3C(=O)N2C)O1 | – | inactive
O=C(NC[C@H]1[C@@H](c2ccccc2)[C@@H](CO)N1CC1CCCC1)c1ccncc1 | – | inactive
CN(C)CCNc1ncnc2c1sc1nc(-c3ccccc3)c3c(c12)CCCC3 | – | inactive
COCC(=O)N1[C@@H](CO)[C@@H]2c3ccccc3N(C(=O)c3cccnc3)C[C@@H]21 | – | inactive
Cc1cc(C(=O)Nc2cccc(O)c2)co1 | – | inactive
CN1C(=O)c2cc(NC(=O)c3ccc4c(c3)OCO4)ccc2OC[C@@H]2O[C@@H](CC(=O)O)CC[C@@H]21 | – | inactive
Cc1cc(C(=O)Nc2ccc3c(c2)C(=O)N(C)[C@@H]2CC[C@@H](CC(=O)N[C@H](C)c4ccccc4)O[C@H]2CO3)no1 | – | inactive
C/C=C/c1ccc([C@@H]2[C@@H](CO)N(C(C)=O)[C@@H]2CN(CC)C(=O)CN(C)C)cc1 | – | inactive
COCCN(C[C@@H]1[C@H](c2ccccc2)[C@@H](CO)N1C(=O)C1CCC1)C(C)=O | – | inactive
C[C@H](CO)N1C[C@H](C)[C@H](CN(C)CC2CCCCC2)OCCCC[C@H](C)Oc2ccc(NC(=O)Nc3cccc4ccccc34)cc2C1=O | – | inactive
CCCNC(=O)N1[C@@H]2CN(C(=O)c3ccccc3)c3ccccc3[C@@H]2[C@@H]1CO | – | inactive
CCN(C[C@@H]1[C@@H](c2ccc(C3=CCCCC3)cc2)[C@@H](CO)N1CC1CC1)C(C)=O | – | inactive

Structure (SMILES) | activity change, negative = cytotoxicity | outcome
CC(=O)N1[C@H](CN(C)S(=O)(=O)c2ccccc2)[C@H](c2ccccc2)[C@@H]1CO | – | inactive
CN1C(=O)c2cc(NC(=O)c3cccc(F)c3)ccc2OC[C@H]2O[C@H](CC(=O)NC3CCC3)CC[C@H]21 | – | inactive
CO[C@@H]1CN(C)C(=O)c2ccc(NS(=O)(=O)c3cccc(F)c3)cc2OC[C@@H](C)NC[C@H]1C | – | inactive
CN1C(=O)c2cc(NC(=O)Cc3ccccc3)ccc2OC[C@H]2O[C@@H](CC(=O)NC3CCC3)CC[C@H]21 | – | inactive
CCOC(=O)c1nc(C)n(-c2ccc(Cl)cc2Cl)n1 | – | inactive
CN(C[C@H]1N[C@@H](CO)[C@@H]1c1ccc(C2=CCCC2)cc1)C(=O)c1ccc(F)cc1 | – | inactive
COc1cccc(CNC(=O)C[C@@H]2CC[C@H]3[C@H](COc4ccc(NC(C)=O)cc4C(=O)N3C)O2)c1 | – | inactive
CN1C(=O)c2cc(NC(=O)c3cccc(F)c3)ccc2OC[C@H]2O[C@@H](CC(=O)O)CC[C@H]21 | – | inactive
CN1C(=O)c2cc(NC(=O)Nc3ccc(Cl)cc3)ccc2OC[C@H]2O[C@H](CC(=O)NCCN3CCCCC3)CC[C@H]21 | – | inactive
CCCC(=O)Nc1ccc2c(c1)C(=O)N(C)[C@@H]1CC[C@H](CC(=O)NCCOC)O[C@H]1CO2 | – | inactive
CC(=O)N(C)C[C@@H]1[C@@H](c2ccc(-c3cccc(C#N)c3)cc2)[C@H](CO)N1C(C)=O | – | inactive
COCC(=O)N(C[C@H]1[C@H](c2ccccc2)[C@H](CO)N1C(=O)NC(C)C)C(C)C | – | inactive
CN1C(=O)c2cc(NC(=O)c3cccs3)ccc2OC[C@@H]2O[C@H](CC(=O)NCC(F)(F)F)CC[C@H]21 | – | inactive
O=C(c1cccnc1)N1C[C@H]2[C@@H](c3ccccc31)[C@H](CO)N2C(=O)C1CCCC1 | – | inactive
COc1cccc(CNC(=O)C[C@@H]2CC[C@@H]3[C@H](COc4ccc(NC(C)=O)cc4C(=O)N3C)O2)c1 | – | inactive
CCCC(=O)Nc1ccc2c(c1)C(=O)N(C)[C@H]1CC[C@@H](CC(=O)NCCN3CCCCC3)O[C@H]1CO2 | – | inactive
CCC(=O)N1[C@H](CO)[C@@H](c2ccccc2)[C@@H]1CN(CC)C(=O)c1cccc(F)c1 | – | inactive
COc1ccccc1CNc1nc(Nc2ccccc2Cl)c2sccc2n1 | – | inactive
C=CCNC(=S)NNC(=O)c1cccn(Cc2ccc(Cl)c(Cl)c2)c1=O | – | inactive
